Source: PubChem BioAssay (NCI)
The panel holds about 79,000 compounds, 15% with a hit somewhere; the sample as a whole holds those more often. A number with no mark means an inactive call. No stated cut-off is given here; in the data, active means growth inhibition above about 70%; inactive means the rest.

Assay: NCI Yeast Anticancer Drug Screen. Data for the mec2-1 strain (AID 157)
Conditions: S. cerevisiae mec2-1 strain, at 1.2 µM, active compounds read high
Procedure, shortened: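 Each compound was tested on mec2-1 yeast, a strain altered in DNA damage repair or cell cycle control. Growth inhibition is reported relative to vehicle.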

For `CCOP(=O)(OCC)C(Cc1ccccc1)N=C(c1ccccc1)c1ccccc1` (stereo not drawn), which growth inhibition is on record?
The growth inhibition was 18%.

For `CCc1ncnc2cc(OCC3CO3)c(OC)cc12` (stereo not drawn), which growth inhibition is on record?
Its growth inhibition is 2%.

With `CCOC(=O)[C@H]1Nc2ccccc2C2c3ccccc3CC21` (stereo partly drawn) as the molecule, how does the growth inhibition read?
Its growth inhibition is -23%.

Which growth inhibition does the source give for `O=CNc1ccc2c(c1)C(=O)c1ccccc1-2` here?
Its growth inhibition is 3%.

Which growth inhibition does the source give for `CCOc1ccc2c(c1)c(CC(=O)O)cn2C` here?
The growth inhibition was 1%.

Which growth inhibition does the source give for `OC1CSCCCSCCSCCCSC1` here?
The growth inhibition was -22%.

For `N#Cc1c(N)[nH]c2ccc(Sc3ccccc3)cc12`, which growth inhibition is on record?
The growth inhibition was -2%.

For `Cc1ccc(-c2ccc(Nc3c4ccccc4nc4ccccc34)cc2)cn1`, which growth inhibition is on record?
Its growth inhibition is -20%.

For `c1ccc2c(c1)NC(NC1Nc3ccccc3N1)N2`, which growth inhibition is on record?
Its growth inhibition is 5%.

With `OC(COc1cccc2ccccc12)CN1CCOCC1` (stereo not drawn) as the molecule, how does the growth inhibition read?
The growth inhibition was 9%.

With `CCC/C(Cl)=N\OC(=O)Nc1ccc(Br)cc1` as the molecule, how does the growth inhibition read?
Its growth inhibition is 16%.

For `COc1ccc(/C=C2\SC(=S)N(/C=C/c3nc4ccccc4[nH]c3=O)C2=O)cc1OC`, which growth inhibition is on record?
Its growth inhibition is 3%.

For `O=C(NNc1ccnc2cc(Cl)ccc12)/C(=C\c1ccccc1Cl)NC(=O)c1ccccc1`, which growth inhibition is on record?
The growth inhibition was -5%.

With `CSC1=NNC(SC)=NN1` as the molecule, how does the growth inhibition read?
Its growth inhibition is -4%.

Which growth inhibition does the source give for `Cc1c(C2=C(Br)C(=O)N(C)C2=O)c(=O)n(C)c(=O)n1C` here?
The growth inhibition was 7%.

With `NCCNc1ccc(NCCN)c2c1C(=O)c1c(O)ccc(O)c1C2=O` as the molecule, how does the growth inhibition read?
Its growth inhibition is -10%.

With `Cn1c(=O)c(-c2ccccc2)c(N=[N+]=[N-])c2ccccc21` as the molecule, how does the growth inhibition read?
Its growth inhibition is -1%.

With `CCCCCCCCCCCCCCCCCCOCC(O)COP(=O)(O)OCC1OC(n2cc(F)c(=O)[nH]c2=O)CC1O` (stereo not drawn) as the molecule, how does the growth inhibition read?
The growth inhibition was 4%.

With `CCS(=O)(=O)c1ccc(/C=C/C=N/NC(=S)NCC(C)C)cc1` as the molecule, how does the growth inhibition read?
The growth inhibition was 0%.

Which growth inhibition does the source give for `CCC(=O)Oc1c(Cl)cc(Cl)c2ccccc12` here?
Its growth inhibition is -2%.

For `COc1cc2c3c(cccc3c1)C(=O)N(CCN(C)C)C2=O`, which growth inhibition is on record?
The growth inhibition was -17%.

With `CN(C)c1ccc(C(C#N)=C(C#N)C#N)cc1` as the molecule, how does the growth inhibition read?
The growth inhibition was 2%.

With `O=C(CCCN1CCC2(CC1)CC(=O)N(N1CCCCCC1)C2=O)c1ccc(F)cc1` as the molecule, how does the growth inhibition read?
Its growth inhibition is 25%.

Which growth inhibition does the source give for `O=C1C2C(C(=O)N1c1ccc(OCc3ccccc3)cc1)C1c3ccccc3C2C2CCCCN21` (stereo not drawn) here?
The growth inhibition was -7%.

For `CCN(CC)CCC(=O)c1ccc(Oc2ccc(F)cc2)cc1`, which growth inhibition is on record?
Its growth inhibition is 17%.

With `O=Nc1c(NO)ccc2nn(-c3ccccc3)nc12` as the molecule, how does the growth inhibition read?
The growth inhibition was 9%.

With `CC(=O)SCCC[Si](C)(C)CCCSC(C)=O` as the molecule, how does the growth inhibition read?
Its growth inhibition is -3%.

For `O=C(O)C1CCCCC1c1c2ccc(=O)c(O)c-2oc2c(O)c(O)ccc12` (stereo not drawn), which growth inhibition is on record?
Its growth inhibition is -38%.

With `Cc1ccc(NN(NC(=O)OC(C)C)C(=O)OC(C)C)cc1` as the molecule, how does the growth inhibition read?
Its growth inhibition is 3%.

Which growth inhibition does the source give for `O=C1c2ccccc2C(=O)c2cc(CBr)ccc21` here?
Its growth inhibition is 1%.

For `Cc1c(C(Cc2ccccc2N(C)C(=O)/C=C\C(=O)O)c2c[nH]c3ccccc23)c2ccccc2n1C` (stereo not drawn), which growth inhibition is on record?
Its growth inhibition is -2%.

For `CC(C)/C(Cl)=N\OC(=O)Nc1ccc(F)cc1`, which growth inhibition is on record?
The growth inhibition was 6%.

For `O=C1OC(=O)C2CCCC3CCCC1C32` (stereo not drawn), which growth inhibition is on record?
The growth inhibition was 39%.

For `CCOC(=O)C(NC(=O)c1ccccc1)(N1CCN(c2cc3c(cc2F)c(=O)c(C(=O)O)cn3C2CC2)CC1)C(F)(F)F` (stereo not drawn), which growth inhibition is on record?
Its growth inhibition is -1%.

Which growth inhibition does the source give for `COc1ccc(NC(=S)N/N=C(\c2ccccc2)c2ccccn2)cc1` here?
Its growth inhibition is 0%.

For `C=CCC1=C(C)C(OC(=O)/C=C/c2ccccc2)CC1=O` (stereo not drawn), which growth inhibition is on record?
The growth inhibition was -4%.

With `NNc1c(F)c(F)cc(F)c1F` as the molecule, how does the growth inhibition read?
The growth inhibition was -37%.

For `COP(=O)(OC)/C(=C\C1=CN(C(c2ccccc2)(c2ccccc2)c2ccccc2)CN1)NC=O`, which growth inhibition is on record?
Its growth inhibition is 34%.

With `COC(=O)c1cc(-c2ccc(C)cc2)[nH]c(=O)c1C#N` as the molecule, how does the growth inhibition read?
Its growth inhibition is 0%.

Same assay, conditions: S. cerevisiae mec2-1 strain, at 3.7 µM, active compounds read high

For `CCOP(=O)(OCC)C(Cc1ccccc1)N=C(c1ccccc1)c1ccccc1` (stereo not drawn), which growth inhibition is on record?
Its growth inhibition is 8%.

For `CCc1ncnc2cc(OCC3CO3)c(OC)cc12` (stereo not drawn), which growth inhibition is on record?
Its growth inhibition is 6%.

With `CCOC(=O)[C@H]1Nc2ccccc2C2c3ccccc3CC21` (stereo partly drawn) as the molecule, how does the growth inhibition read?
The growth inhibition was -12%.

With `O=CNc1ccc2c(c1)C(=O)c1ccccc1-2` as the molecule, how does the growth inhibition read?
The growth inhibition was 4%.

With `CCOc1ccc2c(c1)c(CC(=O)O)cn2C` as the molecule, how does the growth inhibition read?
The growth inhibition was -2%.

With `OC1CSCCCSCCSCCCSC1` as the molecule, how does the growth inhibition read?
Its growth inhibition is -27%.

For `N#Cc1c(N)[nH]c2ccc(Sc3ccccc3)cc12`, which growth inhibition is on record?
The growth inhibition was 2%.

Which growth inhibition does the source give for `Cc1ccc(-c2ccc(Nc3c4ccccc4nc4ccccc34)cc2)cn1` here?
Its growth inhibition is -25%.

For `c1ccc2c(c1)NC(NC1Nc3ccccc3N1)N2`, which growth inhibition is on record?
The growth inhibition was 7%.

For `OC(COc1cccc2ccccc12)CN1CCOCC1` (stereo not drawn), which growth inhibition is on record?
Its growth inhibition is 17%.

For `CCC/C(Cl)=N\OC(=O)Nc1ccc(Br)cc1`, which growth inhibition is on record?
The growth inhibition was 27%.

With `COc1ccc(/C=C2\SC(=S)N(/C=C/c3nc4ccccc4[nH]c3=O)C2=O)cc1OC` as the molecule, how does the growth inhibition read?
Its growth inhibition is 5%.

For `O=C(NNc1ccnc2cc(Cl)ccc12)/C(=C\c1ccccc1Cl)NC(=O)c1ccccc1`, which growth inhibition is on record?
The growth inhibition was -1%.

Which growth inhibition does the source give for `CSC1=NNC(SC)=NN1` here?
Its growth inhibition is -22%.

For `Cc1c(C2=C(Br)C(=O)N(C)C2=O)c(=O)n(C)c(=O)n1C`, which growth inhibition is on record?
The growth inhibition was 15%.

For `NCCNc1ccc(NCCN)c2c1C(=O)c1c(O)ccc(O)c1C2=O`, which growth inhibition is on record?
The growth inhibition was 18%.

With `Cn1c(=O)c(-c2ccccc2)c(N=[N+]=[N-])c2ccccc21` as the molecule, how does the growth inhibition read?
The growth inhibition was -9%.

For `CCCCCCCCCCCCCCCCCCOCC(O)COP(=O)(O)OCC1OC(n2cc(F)c(=O)[nH]c2=O)CC1O` (stereo not drawn), which growth inhibition is on record?
Its growth inhibition is 12%.

With `CCS(=O)(=O)c1ccc(/C=C/C=N/NC(=S)NCC(C)C)cc1` as the molecule, how does the growth inhibition read?
The growth inhibition was 1%.

With `CCC(=O)Oc1c(Cl)cc(Cl)c2ccccc12` as the molecule, how does the growth inhibition read?
The growth inhibition was -2%.

With `COc1cc2c3c(cccc3c1)C(=O)N(CCN(C)C)C2=O` as the molecule, how does the growth inhibition read?
Its growth inhibition is -11%.

For `CN(C)c1ccc(C(C#N)=C(C#N)C#N)cc1`, which growth inhibition is on record?
The growth inhibition was 2%.

Which growth inhibition does the source give for `O=C(CCCN1CCC2(CC1)CC(=O)N(N1CCCCCC1)C2=O)c1ccc(F)cc1` here?
The growth inhibition was 28%.

For `O=C1C2C(C(=O)N1c1ccc(OCc3ccccc3)cc1)C1c3ccccc3C2C2CCCCN21` (stereo not drawn), which growth inhibition is on record?
The growth inhibition was -6%.

Which growth inhibition does the source give for `CCN(CC)CCC(=O)c1ccc(Oc2ccc(F)cc2)cc1` here?
Its growth inhibition is 35%.

For `O=Nc1c(NO)ccc2nn(-c3ccccc3)nc12`, which growth inhibition is on record?
Its growth inhibition is 36%.

With `CC(=O)SCCC[Si](C)(C)CCCSC(C)=O` as the molecule, how does the growth inhibition read?
The growth inhibition was -3%.

For `O=C(O)C1CCCCC1c1c2ccc(=O)c(O)c-2oc2c(O)c(O)ccc12` (stereo not drawn), which growth inhibition is on record?
The growth inhibition was -32%.

Which growth inhibition does the source give for `Cc1ccc(NN(NC(=O)OC(C)C)C(=O)OC(C)C)cc1` here?
Its growth inhibition is 5%.

Which growth inhibition does the source give for `O=C1c2ccccc2C(=O)c2cc(CBr)ccc21` here?
The growth inhibition was 2%.

Which growth inhibition does the source give for `Cc1c(C(Cc2ccccc2N(C)C(=O)/C=C\C(=O)O)c2c[nH]c3ccccc23)c2ccccc2n1C` (stereo not drawn) here?
The growth inhibition was -4%.

Which growth inhibition does the source give for `CC(C)/C(Cl)=N\OC(=O)Nc1ccc(F)cc1` here?
Its growth inhibition is 10%.

For `O=C1OC(=O)C2CCCC3CCCC1C32` (stereo not drawn), which growth inhibition is on record?
Its growth inhibition is 33%.

With `CCOC(=O)C(NC(=O)c1ccccc1)(N1CCN(c2cc3c(cc2F)c(=O)c(C(=O)O)cn3C2CC2)CC1)C(F)(F)F` (stereo not drawn) as the molecule, how does the growth inhibition read?
Its growth inhibition is -2%.

With `COc1ccc(NC(=S)N/N=C(\c2ccccc2)c2ccccn2)cc1` as the molecule, how does the growth inhibition read?
The growth inhibition was -7%.

With `C=CCC1=C(C)C(OC(=O)/C=C/c2ccccc2)CC1=O` (stereo not drawn) as the molecule, how does the growth inhibition read?
The growth inhibition was -4%.

Which growth inhibition does the source give for `NNc1c(F)c(F)cc(F)c1F` here?
Its growth inhibition is -35%.

Which growth inhibition does the source give for `COP(=O)(OC)/C(=C\C1=CN(C(c2ccccc2)(c2ccccc2)c2ccccc2)CN1)NC=O` here?
The growth inhibition was 13%.

With `COC(=O)c1cc(-c2ccc(C)cc2)[nH]c(=O)c1C#N` as the molecule, how does the growth inhibition read?
Its growth inhibition is 0%.
